Laboratory results from PubChem BioAssay AID1159580 (chemical genetic matrix, 2015).
Values joined by “and” are separate entries in the source; they are usually repeats but may differ in a detail not shown here. Identical values can stand only once. Screen size: about 5,500 compounds; about 2,000 (36%) were called active. Inconclusive results (about 18%) are left out. Rule as the data show it: active = normalized growth mostly below about 0.91 (no sharp cut-off); inconclusive = no clear call, values can overlap the other calls; inactive = mostly above about 0.92. Some of the results follow.

Assay: chemical genetic growth profiling, strain panel (AID 1159580);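 also: tested at 20 µM; growth read once vehicle control cultures reached saturation at 30 °C; 1 = growth at the plate median or of vehicle wells; lower values mean less growth of the strain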
Details: S. cerevisiae deletion strains, growth OD

Measured: normalized growth

CC(C)N(CCC(C(N)=O)(c1ccccc1)c1ccccn1)C(C)C (stereo unspecified)
active: locus YAL021C, strain ccr4, stronger effect = lower value 0.0708 | locus YAL026C, strain drs2, stronger effect = lower value 0.0629 | locus YAL030W, strain snc1, stronger effect = lower value 0.233 | locus YBL061C, strain skt5, stronger effect = lower value 0.15 | locus YBR009C, strain hhf1, stronger effect = lower value 0.103 | locus YBR023C, strain chs3, stronger effect = lower value 0.171 | locus YBR171W, strain sec66, stronger effect = lower value 0.0831 | locus YBR231C, strain swc5, stronger effect = lower value 0.0926 | locus YBR279W, strain paf1, stronger effect = lower value 0.0794 | locus YCL011C, strain gbp2, stronger effect = lower value 0.062 | locus YCL016C, strain dcc1, stronger effect = lower value 0.251 | locus YCL061C, strain MRC1, stronger effect = lower value 0.0703 | locus YCL069W, strain vba3, stronger effect = lower value 0.0939 | locus YCR088W, strain abp1, stronger effect = lower value 0.0673 | locus YDL040C, strain nat1, stronger effect = lower value 0.471 | locus YDR001C, strain nth1, stronger effect = lower value 0.0635 | locus YDR069C, strain doa4, stronger effect = lower value 0.0647 | locus YDR137W, strain rgp1, stronger effect = lower value 0.0968 | locus YDR159W, strain sac3, stronger effect = lower value 0.388 | locus YDR195W, strain ref2 0.12 | locus YDR297W, strain sur2, stronger effect = lower value 0.0705 | locus YDR334W, strain swr1, stronger effect = lower value 0.0666 | locus YDR335W, strain msn5, stronger effect = lower value 0.0613 | locus YDR392W, strain spt3, stronger effect = lower value 0.112 | locus YEL003W, strain gim4, stronger effect = lower value 0.0565 | locus YEL037C, strain rad23, stronger effect = lower value 0.0584 | locus YEL061C, strain CIN8 (second series), stronger effect = lower value 0.0634 | locus YER015W, strain faa2, stronger effect = lower value 0.0627 | locus YER016W, strain bim1, stronger effect = lower value 0.0943 | locus YER111C, strain swi4, stronger effect = lower value 0.082 | locus YER155C, strain BEM2 (second series), stronger effect = lower value 0.1 | locus YFR010W, strain ubp6, stronger effect = lower value 0.0698 | locus YGL167C, strain pmr1, stronger effect = lower value 0.563 | locus YGL173C, strain kem1, stronger effect = lower value 0.114 | locus YGL227W, strain vid30, stronger effect = lower value 0.0631 | locus YGL240W, strain doc1, stronger effect = lower value 0.129 | locus YGL253W, strain hxk2, stronger effect = lower value 0.0581 | locus YHR013C, strain ard1, stronger effect = lower value 0.114 | locus YHR027C, strain rpn1, stronger effect = lower value 0.0639 | locus YHR142W, strain chs7, stronger effect = lower value 0.0788 | locus YJL092W, strain hpr5, stronger effect = lower value 0.0644 | locus YJL095W, strain BCK1 (second series), stronger effect = lower value 0.17 | locus YJL115W, strain asf1, stronger effect = lower value 0.0925 | locus YJL129C, strain trk1, stronger effect = lower value 0.0869 | locus YJL154C, strain vps35, stronger effect = lower value 0.0659 | locus YJL164C, strain tpk1, stronger effect = lower value 0.13 | locus YJL166W, strain qcr8, stronger effect = lower value 0.0729 | locus YJL187C, strain SWE1, stronger effect = lower value 0.468 | locus YKL160W, strain elf1, stronger effect = lower value 0.139 | locus YKR026C, strain gcn3, stronger effect = lower value 0.441 | locus YKR091W, strain srl3, stronger effect = lower value 0.559 | locus YLL001W, strain dnm1, stronger effect = lower value 0.0623 | locus YLL026W, stronger effect = lower value 0.0653 | locus YLL041C, strain sdh2, stronger effect = lower value 0.411 | locus YLR027C, strain aat2, stronger effect = lower value 0.0601 | locus YLR221C, strain rsa3, stronger effect = lower value 0.0673 | locus YLR258W, strain gsy2, stronger effect = lower value 0.0927 | locus YLR262C, strain YPT6 (second series), stronger effect = lower value 0.0974 | locus YLR320W, strain mms22, stronger effect = lower value 0.104 | locus YLR342W, strain FKS1, stronger effect = lower value 0.0913 | locus YLR357W, strain rsc2, stronger effect = lower value 0.133 | locus YLR370C, strain arc18, stronger effect = lower value 0.0613 | locus YLR384C, strain iki3, stronger effect = lower value 0.0647 | locus YML120C, strain ndi1, stronger effect = lower value 0.0595 | locus YMR058W, strain fet3, stronger effect = lower value 0.0623 | locus YMR125W, strain sto1, stronger effect = lower value 0.309 | locus YMR129W, stronger effect = lower value 0.0614 | locus YMR205C, strain PFK2, stronger effect = lower value 0.193 | locus YMR231W, strain pep5, stronger effect = lower value 0.095 | locus YNL071W, strain lat1, stronger effect = lower value 0.0658 | locus YNL209W, strain ssb2, stronger effect = lower value 0.0612 | locus YNL248C, strain rpa49, stronger effect = lower value 0.0783 | locus YNL322C, strain KRE1 (second series), stronger effect = lower value 0.0713 | locus YNR049C, strain mso1, stronger effect = lower value 0.0601 | locus YOR001W, strain rrp6, stronger effect = lower value 0.0692 | locus YOR070C, strain gyp1, stronger effect = lower value 0.0654 | locus YOR080W, strain dia2, stronger effect = lower value 0.0699 | locus YOR083W, strain WHI5, stronger effect = lower value 0.227 | locus YOR106W, strain vam3, stronger effect = lower value 0.0676 | locus YOR265W, strain rbl2, stronger effect = lower value 0.0664 | locus YOR270C, strain vph1, stronger effect = lower value 0.0928 | locus YOR290C, strain snf2, stronger effect = lower value 0.0671 | locus YPL051W, strain arl3, stronger effect = lower value 0.0788 | locus YPL078C, strain atp4, stronger effect = lower value 0.0695 | locus YPL106C, strain sse1, stronger effect = lower value 0.117 | locus YPL240C, strain hsp82, stronger effect = lower value 0.278
inactive: locus YAL013W, strain DEP1, stronger effect = lower value 0.959 | locus YAL040C, strain CLN3, stronger effect = lower value 0.969 and 1.02 | locus YBR021W, strain FUR4, stronger effect = lower value 0.984 | locus YBR229C, strain ROT2, stronger effect = lower value 0.998 | locus YCL029C, strain bik1, stronger effect = lower value 0.963 | locus YCL061C, strain MRC1 (second series), stronger effect = lower value 0.993 and 1.01 | locus YDL005C, strain med2, stronger effect = lower value 0.937 | locus YDL035C, strain GPR1, stronger effect = lower value 1.04 | locus YDL074C, strain BRE1, stronger effect = lower value 0.976 | locus YDL101C, strain DUN1, stronger effect = lower value 0.988 | locus YDL185W, strain tfp1, stronger effect = lower value 0.971 | locus YDL192W, strain arf1, stronger effect = lower value 0.995 | locus YDR101C, strain arx1, stronger effect = lower value 0.983 | locus YDR150W, strain NUM1, stronger effect = lower value 0.989 and 1 and 1.01 | locus YDR162C, strain NBP2, stronger effect = lower value 1.01 | locus YDR318W, strain mcm21, stronger effect = lower value 0.998 | locus YDR363W, strain ESC2, stronger effect = lower value 0.982 and 0.999 | locus YDR388W, stronger effect = lower value 0.99 | locus YDR502C, strain sam2, stronger effect = lower value 0.992 | locus YEL061C, strain CIN8, stronger effect = lower value 0.996 | locus YER002W, strain NOP16, stronger effect = lower value 0.995 and 1 | locus YER110C, stronger effect = lower value 0.977 | locus YER155C, strain BEM2, stronger effect = lower value 0.989 | locus YER167W, strain BCK2, stronger effect = lower value 0.986 | locus YGL078C, strain dbp3, stronger effect = lower value 0.99 | locus YGL086W, strain mad1, stronger effect = lower value 1 | locus YGL248W, strain PDE1, stronger effect = lower value 0.98 | locus YGR078C, strain PAC10, stronger effect = lower value 0.99 and 1.04 | locus YGR135W, strain pre9, stronger effect = lower value 0.952 | locus YGR252W, strain gcn5, stronger effect = lower value 0.997 | locus YHR030C, strain SLT2, stronger effect = lower value 0.997 and 1 | locus YHR079C, strain IRE1 (second series), stronger effect = lower value 0.995 | locus YHR079C, strain IRE1, stronger effect = lower value 0.968 | locus YHR094C, strain hxt1, stronger effect = lower value 0.976 | locus YHR129C, strain ARP1, stronger effect = lower value 0.999 | locus YHR200W, strain rpn10, stronger effect = lower value 0.999 | locus YIL066C, strain RNR3, stronger effect = lower value 0.992 | locus YIL073C, strain SPO22, stronger effect = lower value 0.912 | locus YIL125W, strain kgd1, stronger effect = lower value 1 | locus YIR030C, strain dcg1, stronger effect = lower value 0.973 | locus YJL095W, strain BCK1, stronger effect = lower value 0.966 and 1.01 | locus YJL134W, strain LCB3, stronger effect = lower value 0.998 | locus YJL168C, strain set2, stronger effect = lower value 0.996 | locus YJL187C, strain SWE1 (second series), stronger effect = lower value 0.977 | locus YJR043C, strain POL32, stronger effect = lower value 1.05 | locus YJR066W, strain TOR1, stronger effect = lower value 0.994 | locus YJR075W, strain HOC1, stronger effect = lower value 1.02 | locus YKL009W, strain mrt4, stronger effect = lower value 0.97 | locus YKL068W, stronger effect = lower value 0.98 | locus YKL085W, strain MDH1 (second series), stronger effect = lower value 0.988 | locus YKL085W, strain MDH1, stronger effect = lower value 0.988 | locus YKR001C, strain vps1, stronger effect = lower value 0.988 | locus YLR039C, strain RIC1, stronger effect = lower value 0.972 | locus YLR058C, strain SHM2, stronger effect = lower value 0.979 | locus YLR102C, strain apc9, stronger effect = lower value 0.987 | locus YLR113W, strain HOG1, stronger effect = lower value 1.06 | locus YLR262C, strain YPT6, stronger effect = lower value 0.963 | locus YLR268W, strain sec22, stronger effect = lower value 0.999 | locus YLR330W, strain CHS5, stronger effect = lower value 0.989 | locus YLR342W, strain FKS1 (second series), stronger effect = lower value 1.02 | locus YLR371W, strain rom2, stronger effect = lower value 0.997 | locus YLR418C, strain cdc73, stronger effect = lower value 0.967 | locus YML016C, strain PPZ1, stronger effect = lower value 0.997 | locus YML032C, strain rad52, stronger effect = lower value 1.01 | locus YML124C, strain tub3, stronger effect = lower value 0.994 | locus YMR078C, strain ctf18, stronger effect = lower value 0.978 | locus YMR223W, strain ubp8, stronger effect = lower value 0.978 | locus YMR263W, strain SAP30, stronger effect = lower value 0.991 | locus YMR307W, strain GAS1, stronger effect = lower value 1.01 and 0.995 and 1.02 | locus YNL067W, strain RPL9B, stronger effect = lower value 0.973 | locus YNL128W, strain TEP1, stronger effect = lower value 1.02 and 0.999 | locus YNL153C, strain GIM3, stronger effect = lower value 0.983 and 1.03 | locus YNL175C, strain NOP13, stronger effect = lower value 0.978 and 1.02 | locus YNL183C, strain NPR1, stronger effect = lower value 1 | locus YNL197C, strain WHI3, stronger effect = lower value 1.01 and 0.977 | locus YNL224C, strain SQS1, stronger effect = lower value 0.978 and 1.01 | locus YNL233W, strain BNI4, stronger effect = lower value 0.972 | locus YNL250W, strain rad50, stronger effect = lower value 1.01 | locus YNL271C, strain bni1, stronger effect = lower value 0.996 | locus YNL298W, strain CLA4, stronger effect = lower value 0.997 | locus YNL307C, strain MCK1, stronger effect = lower value 0.999 | locus YNL322C, strain KRE1, stronger effect = lower value 0.977 and 1.02 | locus YNR052C, strain pop2, stronger effect = lower value 0.997 | locus YOL012C, strain htz1 0.863 | locus YOL147C, strain pex11, stronger effect = lower value 0.984 | locus YOR061W, strain CKA2, stronger effect = lower value 0.998 | locus YOR069W, strain VPS5, stronger effect = lower value 0.996 | locus YOR083W, strain WHI5 (second series), stronger effect = lower value 1 and 0.957 | locus YOR136W, strain idh2, stronger effect = lower value 1.01 | locus YOR144C, strain elg1, stronger effect = lower value 0.996 | locus YOR184W, strain ser1, stronger effect = lower value 0.995 | locus YOR231W, strain MKK1, stronger effect = lower value 1.02 | locus YOR316C, strain cot1, stronger effect = lower value 1 | locus YPL241C, strain CIN2, stronger effect = lower value 0.995 and 1.01 | locus YPL256C, strain CLN2, stronger effect = lower value 0.991 | locus YPR119W, strain clb2, stronger effect = lower value 0.997 | locus YPR141C, strain kar3, stronger effect = lower value 0.962 | locus YPR163C, strain tif3, stronger effect = lower value 0.989 | locus YPR167C, strain met16, stronger effect = lower value 1.01 | strain wtn01, stronger effect = lower value 0.996
